From PubChem BioAssay AID1159580 (chemical genetic matrix, 2015)
The campaign covered roughly 5,500 compounds. About 2,000 (36%) were called active. Not shown: some 18% with an inconclusive outcome. Rule as the data show it: active = normalized growth mostly below about 0.91 (no sharp cut-off); inconclusive = no clear call, values can overlap the other calls; inactive = mostly above about 0.92. This is one part of the list.

Assay: chemical genetic growth profiling, strain panel (AID 1159580);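 also: tested at 20 µM; growth read once vehicle control cultures reached saturation at 30 °C; 1 = growth at the plate median or of vehicle wells; lower values mean less growth of the strain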
Conditions: growth OD

Measured: normalized growth

COc1ccc2c3c1OC1C(O)CC=C4C(C2)N(C)CCC431 (stereo unspecified)
inactive: S. cerevisiae deletion strains, locus YAL013W, strain DEP1, active compounds read low 0.994 | S. cerevisiae deletion strains, locus YBR021W, strain FUR4, active compounds read low 1.01 | S. cerevisiae deletion strains, locus YBR229C, strain ROT2, active compounds read low 1.01 | S. cerevisiae deletion strains, locus YCL029C, strain bik1, active compounds read low 1.03 | S. cerevisiae deletion strains, locus YDL035C, strain GPR1, active compounds read low 1.01 | S. cerevisiae deletion strains, locus YDL074C, strain BRE1, active compounds read low 1.04 | S. cerevisiae deletion strains, locus YDL101C, strain DUN1, active compounds read low 1.03 | S. cerevisiae deletion strains, locus YDL134C, strain PPH21, active compounds read low 1.01 | S. cerevisiae deletion strains, locus YDL185W, strain tfp1, active compounds read low 1.02 | S. cerevisiae deletion strains, locus YDL192W, strain arf1, active compounds read low 1.02 | S. cerevisiae deletion strains, locus YDR101C, strain arx1, active compounds read low 1 | S. cerevisiae deletion strains, locus YDR150W, strain NUM1, active compounds read low 1.02 | S. cerevisiae deletion strains, locus YDR162C, strain NBP2, active compounds read low 1.01 | S. cerevisiae deletion strains, locus YDR318W, strain mcm21, active compounds read low 1.02 | S. cerevisiae deletion strains, locus YDR388W, active compounds read low 1 | S. cerevisiae deletion strains, locus YDR502C, strain sam2, active compounds read low 1.01 | S. cerevisiae deletion strains, locus YEL061C, strain CIN8, active compounds read low 1.01 | S. cerevisiae deletion strains, locus YER110C, active compounds read low 1.02 | S. cerevisiae deletion strains, locus YER155C, strain BEM2, active compounds read low 0.996 | S. cerevisiae deletion strains, locus YER167W, strain BCK2, active compounds read low 1.03 | S. cerevisiae deletion strains, locus YGL078C, strain dbp3, active compounds read low 1.01 | S. cerevisiae deletion strains, locus YGL086W, strain mad1, active compounds read low 1.02 | S. cerevisiae deletion strains, locus YGL248W, strain PDE1, active compounds read low 1.02 | S. cerevisiae deletion strains, locus YGR078C, strain PAC10, active compounds read low 1.03 | S. cerevisiae deletion strains, locus YGR135W, strain pre9, active compounds read low 1.01 | S. cerevisiae deletion strains, locus YGR229C, strain SMI1, active compounds read low 0.993 | S. cerevisiae deletion strains, locus YGR252W, strain gcn5, active compounds read low 1.02 | S. cerevisiae deletion strains, locus YHR030C, strain SLT2, active compounds read low 1.01 | S. cerevisiae deletion strains, locus YHR079C, strain IRE1 (second series), active compounds read low 1.02 | S. cerevisiae deletion strains, locus YHR094C, strain hxt1, active compounds read low 1.01 | S. cerevisiae deletion strains, locus YHR129C, strain ARP1, active compounds read low 1.01 | S. cerevisiae deletion strains, locus YHR200W, strain rpn10, active compounds read low 1.01 | S. cerevisiae deletion strains, locus YIL066C, strain RNR3, active compounds read low 1.01 | S. cerevisiae deletion strains, locus YIL073C, strain SPO22, active compounds read low 1.1 | S. cerevisiae deletion strains, locus YIL125W, strain kgd1, active compounds read low 1.01 | S. cerevisiae deletion strains, locus YIR030C, strain dcg1, active compounds read low 1.02 | S. cerevisiae deletion strains, locus YJL095W, strain BCK1, active compounds read low 1.03 | S. cerevisiae deletion strains, locus YJL134W, strain LCB3, active compounds read low 1.01 | S. cerevisiae deletion strains, locus YJL168C, strain set2, active compounds read low 1.02 | S. cerevisiae deletion strains, locus YJL187C, strain SWE1 (second series), active compounds read low 1.02 | S. cerevisiae deletion strains, locus YJR043C, strain POL32, active compounds read low 1.03 | S. cerevisiae deletion strains, locus YJR075W, strain HOC1, active compounds read low 1.02 | S. cerevisiae deletion strains, locus YKL009W, strain mrt4, active compounds read low 1.03 | S. cerevisiae deletion strains, locus YKL068W, active compounds read low 1.01 | S. cerevisiae deletion strains, locus YKL085W, strain MDH1 (second series), active compounds read low 1.01 | S. cerevisiae deletion strains, locus YKL085W, strain MDH1, active compounds read low 1.01 | S. cerevisiae deletion strains, locus YKL190W, strain CNB1, active compounds read low 1.01 | S. cerevisiae deletion strains, locus YKR001C, strain vps1, active compounds read low 1.03 | S. cerevisiae deletion strains, locus YLR039C, strain RIC1, active compounds read low 1.04 | S. cerevisiae deletion strains, locus YLR058C, strain SHM2, active compounds read low 1.02 | S. cerevisiae deletion strains, locus YLR102C, strain apc9, active compounds read low 1.01 | S. cerevisiae deletion strains, locus YLR262C, strain YPT6, active compounds read low 1.05 | S. cerevisiae deletion strains, locus YLR268W, strain sec22, active compounds read low 1.02 | S. cerevisiae deletion strains, locus YLR330W, strain CHS5, active compounds read low 1.01 | S. cerevisiae deletion strains, locus YLR342W, strain FKS1 (second series), active compounds read low 1.02 | S. cerevisiae deletion strains, locus YLR371W, strain rom2, active compounds read low 1.01 | S. cerevisiae deletion strains, locus YLR418C, strain cdc73, active compounds read low 1.02 | S. cerevisiae deletion strains, locus YML016C, strain PPZ1, active compounds read low 1.02 | S. cerevisiae deletion strains, locus YML032C, strain rad52, active compounds read low 1.02 | S. cerevisiae deletion strains, locus YML124C, strain tub3, active compounds read low 1.02 | S. cerevisiae deletion strains, locus YMR078C, strain ctf18, active compounds read low 1.03 | S. cerevisiae deletion strains, locus YMR223W, strain ubp8, active compounds read low 1.03 | S. cerevisiae deletion strains, locus YMR263W, strain SAP30, active compounds read low 1.02 | S. cerevisiae deletion strains, locus YMR307W, strain GAS1, active compounds read low 0.962 | S. cerevisiae deletion strains, locus YNL067W, strain RPL9B, active compounds read low 1.03 | S. cerevisiae deletion strains, locus YNL128W, strain TEP1, active compounds read low 1.02 | S. cerevisiae deletion strains, locus YNL153C, strain GIM3, active compounds read low 1.02 | S. cerevisiae deletion strains, locus YNL233W, strain BNI4, active compounds read low 1.02 | S. cerevisiae deletion strains, locus YNL250W, strain rad50, active compounds read low 1.03 | S. cerevisiae deletion strains, locus YNL271C, strain bni1, active compounds read low 1.01 | S. cerevisiae deletion strains, locus YNL298W, strain CLA4, active compounds read low 1.03 | S. cerevisiae deletion strains, locus YNL307C, strain MCK1, active compounds read low 1.02 | S. cerevisiae deletion strains, locus YNL322C, strain KRE1, active compounds read low 1.01 | S. cerevisiae deletion strains, locus YNR052C, strain pop2, active compounds read low 1.02 | S. cerevisiae deletion strains, locus YOL006C, strain TOP1, active compounds read low 1.1 | S. cerevisiae deletion strains, locus YOL012C, strain htz1 0.859 | S. cerevisiae deletion strains, locus YOL147C, strain pex11, active compounds read low 1 | S. cerevisiae deletion strains, locus YOR061W, strain CKA2, active compounds read low 1.02 | S. cerevisiae deletion strains, locus YOR069W, strain VPS5, active compounds read low 1.01 | S. cerevisiae deletion strains, locus YOR136W, strain idh2, active compounds read low 1.02 | S. cerevisiae deletion strains, locus YOR144C, strain elg1, active compounds read low 1.02 | S. cerevisiae deletion strains, locus YOR184W, strain ser1, active compounds read low 1.03 | S. cerevisiae deletion strains, locus YOR316C, strain cot1, active compounds read low 1.02 | S. cerevisiae deletion strains, locus YPL055C, strain LGE1, active compounds read low 1.03 | S. cerevisiae deletion strains, locus YPL241C, strain CIN2, active compounds read low 1.01 | S. cerevisiae deletion strains, locus YPR119W, strain clb2, active compounds read low 1 | S. cerevisiae deletion strains, locus YPR141C, strain kar3, active compounds read low 1.01 | S. cerevisiae deletion strains, locus YPR163C, strain tif3, active compounds read low 1.02 | S. cerevisiae deletion strains, locus YPR167C, strain met16, active compounds read low 1.02 | S. cerevisiae deletion strains, strain wtn01, active compounds read low 1.01 | S. cerevisiae strains, strain wild type, active compounds read low 1
